Compounds with a hit are over-represented: about 3% of the library has one in this group of screens.
p53null 39C tox – kills p53 null cells at the nonpermissive temperature. Potency, µM (titrated, usually from 46.1 µM), for inactives: top-dose activity, negative = cell killing, usual class: cytotoxic. actives 0.97% (n = 55,000). H1299 p53-null (neo) cells, 39C, ATPlite viability, 24 h;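 also: 0% = DMSO only and -100% = full killing by 100 µM tamoxifen; nearly all actives have a fitted effect of over 50% in size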
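Concentration-response (up to 46 uM) was run for 24 h at the nonpermissive 39C on H1299-p53A138V or H1299-neo cells. ATP content was measured with ATPlite luminescence. AC50 values were Hill-modeled after normalizing between DMSO and 100 uM tamoxifen killing.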
S16 viability – S16 Schwann cell cytotoxicity; S16 Pmp22-F2sN Schwann cells viability, CellTiter-Glo, 24 h; Potency, µM (highest dose often 57.5 µM), without a hit: at the top dose activity change, negative = cytotoxicity, hits mostly cytotoxic; actives 0.48% (n = 43,000); also: nearly all actives have a fitted effect of over 65% in size
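CellTiter-Glo counter-screen, qHTS, 1536-well. Cells: S16(c9) Pmp22-F2sN, 500-1,000/well in DMEM + 10% FBS. Cpd 23 nL pin transfer, 24 h, 37C/5% CO2. Read: luminescence, CCD imager.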
PMP22 txn – modulators of PMP22 gene transcription in S16 Schwann cells; S16 Pmp22-F2sN Schwann cells (luciferase reporters placed in the Pmp22 gene), FLuc/NLuc coincidence luminescence, 24 h; Potency, µM (highest dose often 57.5 µM), for the others: top-dose activity change, negative = inhibition, most hits filed as inhibitors; actives 2% (n = 43,000); active = clear falling dose curves in both reporters; inconclusive = both reporters move, but less clearly or upward; inactive = either reporter flat; the % is the NLuc reporter signal
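Rat S16 Pmp22-F2sN cells, 500-1,000/well in phenol red-free DMEM + 10% FBS, compound-treated 24 h (37C, 5% CO2). Luminescence: FLuc read, Stop&Glo added, NLuc read.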
OvCa metastasis – ovarian cancer metastasis inhibition, 3D TME model; SKOV3ip1-GFP adhesion/invasion on 3D omental model, fluorescence; Potency, µM (top dose mostly 45.8 µM), for the others: top-dose activity change, negative = inhibition, hits mostly inhibitors; actives 0.1% (n = 46,000); AID 1963576;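 also: plate controls were DMSO wells for no effect and tomatine positive control wells for full effect; nearly all actives have a fitted effect of over 65% in size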
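Adhesion/invasion was scored as fixed GFP-labeled SKOV3ip1 cell counts (488/509 nm), normalized to DMSO and tomatine controls. Cancer cells in serum-free medium, with four compound doses (0.36-46 umol/L), sat 2 hr at RT then 16 hr at 37 C on a 48 hr fibroblast/mesothelial/ECM culture.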
p53null 32C tox – kills p53 null cells at the permissive temperature; Potency, µM (top dose mostly 46.1 µM), for the others: top-dose activity change, negative = cytotoxicity, usual class: cytotoxic; H1299-neo p53 null cells, ATP luminescence, 24 h, 32C; actives 0.62% (n = 55,000); AID 903;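 also: 0% = DMSO only and -100% = full killing by 100 µM tamoxifen; nearly all actives have a fitted effect of over 55% in size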
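Luminescent ATP readout gave cell viability of p53-null H1299-neo cells after a 24 h compound exposure at the permissive 32C. Titrations ran up to 46 uM, and AC50s were fitted with the standard Hill equation.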
pS6 MEF inh – inhibitors of mTORC1 signaling in Tsc2-/- p53-/- MEF cells; actives 0.78% (n = 44,000); Potency, µM (series often up to 38.3 µM), inactives show top-dose activity change, negative = inhibition, actives largely listed as inhibitors; Tsc2-/- p53-/- MEF, phospho-rpS6 immunofluorescence/PI, 24 h;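 also: plate controls were DMSO for no effect and rapamycin for full effect; nearly all actives have a fitted effect of over 50% in size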
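Compounds act on Tsc2-/-, p53-/- fibroblasts carrying an empty vector for 24 h before fixation and dual staining for phospho-S6 and DNA (propidium iodide). Values are percentages of cells above a rapamycin-defined pS6/PI threshold.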
* hit, by the source's call; i = inactive; ? = inconclusive; nt = no result given. Unless noted, calls follow the shape of the dose curve; as a rule, active = well fitted curve in the direction sought with a large enough effect; inconclusive = small, poorly fitted or top-dose-only effect, or another doubt; inactive = no such curve, though single readings can be large; an effect the other way counts as inactive or inconclusive. Unless noted, % is scaled to controls: 0 for no effect and ±100 for the full control effect; potency is read from the fitted curve at half-maximal effect.

SMILES	p53null 39C tox	S16 viability	PMP22 txn	OvCa metastasis	p53null 32C tox	pS6 MEF inh
COc1ccc2cccc(CCNC(C)=O)c2c1	nt	nt	nt	7%	nt	nt
CC(C)(C)C(=O)Nc1ccc(Cl)c(-c2nc3ccccc3[nH]2)c1	6%	15%	-4%	-4%	0%	0%
COc1ccccc1N1CCN(Cc2cc(COC(C)C)c3cccnc3c2O)CC1	1.6µM*	7.1µM*	3.5µM*	?	16µM*	5.8µM*
Cc1ccc(-c2c(C)n3c4c(=O)n(C)c(=O)n(C)c4nc3n2CCCO)cc1	-12%	32µM*	?	10%	-6%	-5%
CC(C)(C)c1cc(C(C)(C)C)c(NC(=O)c2c[nH]c3ccccc3c2=O)cc1O	nt	nt	nt	-11%	nt	nt
COc1ccc(CNC(=O)Cn2c(=O)nc(-c3ccccc3F)c3cc(Cl)ccc32)cc1	12%	5%	?	11µM*	-1%	0%
CNC(=O)C1CCN(Cc2cc3ccccc3n2Cc2ccccc2C)CC1	5%	-23%	?	-3%	1%	-13%
CC(=O)NCCC(=O)N[C@@H](CCC(N)=O)C(=O)N[C@@H](CO)C(=O)N[C@@H](CCC(N)=O)C(=O)N[C@@H](CCC(N)=O)C(=O)N[C@H](C(=O)N[C@@H](Cc1ccccc1)C(=O)N[C@]1(C)CCCCCCC=CCCC[C@@](C)(C(=O)N[C@@H](CCC(N)=O)C(=O)N[C@@H](CC(N)=O)C(N)=O)NC(=O)[C@H](CC(C)C)NC(=O)[C@H](CC(C)C)NC(=O)[C@@H](CCCNC(=N)N)NC(=O)[C@H](Cc2c[nH]c3ccccc23)NC(=O)[C@H](CC(C)C)NC(=O)[C@H](CC(N)=O)NC1=O)[C@H](C)O	nt	nt	nt	-5%	nt	nt
COc1ccc(C(=O)Nc2c(C(=O)c3ccc(F)cc3)oc3ccccc23)cc1	?	-1%	10µM*	i	2%	1%
O=C(Nc1nc2ccc(F)cc2s1)c1nc(S(=O)(=O)Cc2ccccc2)ncc1Cl	?	6.3µM*	6.2µM*	?	11%	-8%
CCn1c(=O)cc(OCC(=O)N2CCN(c3ccc(C)cc3)C(C)C2)c2ccccc21 (stereo unspecified)	25µM*	-3%	?	-4%	-4%	1%
Cc1cc(F)ccc1S(=O)(=O)NCC(c1ccco1)S(=O)(=O)c1cccs1 (stereo unspecified)	16%	16µM*	?	?	6%	1%
Cn1c(=O)c2c(nc(NCc3ccccc3)n2Cc2ccccc2)n(C)c1=O	-5%	?	13µM*	-7%	-12%	-7%
CO[C@H]1C(=O)[C@]2(C)[C@@H](OC)C[C@H]3OC[C@@]3(OC(C)=O)[C@H]2[C@H](OC(=O)c2ccccc2)[C@]2(O)C[C@H](OC(=O)[C@H](O)[C@@H](NC(=O)OC(C)(C)C)c3ccccc3)C(C)=C1C2(C)C	nt	nt	nt	8%	nt	nt
COc1ccc(C(=O)/C=C/c2cn(CC(O)CN(CC(C)C)CC(C)C)c3ccccc23)cc1 (stereo unspecified)	-1%	-3%	?	i	-7%	-10%
Cc1ccccc1-n1c(Cn2nc(-c3cccc(O)c3)c3c(N)ncnc32)nc2cccc(C)c2c1=O	nt	nt	nt	6%	nt	nt
CON=C(C(=O)N[C@@H]1C(=O)N2C(C(=O)O)=C(CSC(=O)c3ccco3)CS[C@H]12)c1csc(N)n1	nt	nt	nt	19%	nt	nt
COc1ccc(Nc2cc(C)nc(-n3nc(C)cc3C)n2)cc1Cl	?	?	5.5µM*	3%	-7%	?
Cc1cccc(CCNC(=O)c2ccc3c(c2)nc2n3CCOC2)c1	?	25%	13%	3%	?	-15%
O=C(O)c1ccc(NC(=O)c2cc3ccccc3o2)cc1	?	5%	-8%	7%	13µM*	9%
CCc1c(C)sc2c1CCN(Cc1cccc(OC)c1)C2c1ccccc1 (stereo unspecified)	?	?	9.5µM*	8%	33%	1%
COc1ccc(NC(=O)CSc2nnc(NC(=O)NC3CCCCC3)s2)cc1OC	11µM*	6%	-28%	-15%	13µM*	2%
CCCOCc1cc(CN2CCN(c3cccc(Cl)c3)CC2)c(O)c2ncccc12	0.32µM*	?	?	?	-24%	?
COc1cc(CN2CCN(c3cccc(Cl)c3)CC2)cc(OC)c1OC	-25%	nt	nt	nt	7%	nt
CCOC(=O)c1ccc(NC(=O)Nc2ccc3c(c2)OCCO3)cc1	-4%	nt	nt	nt	-5%	nt
SMILES	p53null 39C tox	S16 viability	PMP22 txn	OvCa metastasis	p53null 32C tox	pS6 MEF inh
CC(=O)NCC(=O)N1[C@H]2CC[C@H]1c1cc(Nc3ncc(C(F)(F)F)c(NC4CCC4)n3)ccc12	nt	nt	nt	-15%	nt	nt
CCCCN(C)CC(O)Cn1cc(/C=C/C(=O)c2ccc(C)cc2)c2ccccc21 (stereo unspecified)	22µM*	?	?	?	16µM*	?
NS(=O)(=O)c1ccc(Nc2nc(OCC3CCCCC3)c3[nH]cnc3n2)cc1	nt	nt	nt	41%	nt	nt
Cn1c(=O)c(-c2c(Cl)cccc2Cl)cc2cnc(Nc3cccc(C(=O)O)c3)nc21	nt	nt	nt	5%	nt	nt
COc1ccc(OC)c(NC(=O)CSC2=Nc3ccccc3C3=NC(CCC(=O)NCc4ccccc4)C(=O)N23)c1 (stereo unspecified)	-4%	?	12µM*	25%	0%	-1%
COCCOC(=O)C1=C(C)NC2=C(C(=O)CC(c3ccccc3OC)C2)C1c1cccc(O)c1 (stereo unspecified)	nt	nt	nt	8%	nt	nt
CCC(C)n1ncn(-c2ccc(N3CCN(c4ccc(OC[C@H]5CO[C@](Cn6cncn6)(c6ccc(Cl)cc6Cl)O5)cc4)CC3)cc2)c1=O (stereo partly specified)	nt	nt	nt	-1%	nt	nt
CC[C@H]1OC(=O)[C@H](C)[C@@H](O[C@H]2C[C@@](C)(OC)[C@@H](O)[C@H](C)O2)[C@H](C)[C@@H](O[C@@H]2O[C@H](C)C[C@H](N(C)C)[C@@H]2O)[C@](C)(O)C[C@@H](C)CN(C)[C@H](C)[C@@H](O)[C@]1(C)O	nt	nt	nt	0%	nt	nt
Cc1cc(Nc2cccc(C(F)(F)F)c2)nc2ccc(NC(=O)c3cccc(Cl)c3)cc12	13µM*	-20%	?	-2%	-18%	?
COc1cc(/C=C(\C#N)c2nc3ccc(C)cc3[nH]2)ccc1OCc1ccc(C)cc1	13µM*	?	?	6%	?	?

Screens (PubChem BioAssay)
